Inconclusive results are not listed. Activity calls are given as the source filed them. Calls come from the whole dose curve; as a rule, active = well fitted inhibition curve with a large enough effect; inconclusive = small, poorly fitted or top-dose-only effect; inactive = flat fitted curve, though single readings scatter.
What was measured:
Experiment in all cases: qHTS profiling for inhibitors of Plasmodium falciparum proliferation (AID 504749); note: nearly all actives have a fitted effect of over 60% in size
Settings in all cases: P. falciparum in erythrocytes, SYBR Green DNA, 72 h; series mostly up to 28.7 µM
PC26 = system: PC26
Method in brief: (§1)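 Fluorescence of SYBR Green-bound parasite DNA, read at 485/535 nm, served as the growth measure. Infected erythrocytes were cultured with compound 72 h; artemisinin (0.29 uM) and DMSO wells defined the normalization range.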

PC49 = system: PC49
Method in brief: as §1

SC27B = system: SC27B
Method in brief: as §1

TAB109 = system: TAB109
Method in brief: as §1

TAB113 = system: TAB113
Method in brief: as §1

TAB165 = system: TAB165
Method in brief: as §1

W2 = system: W2
Method in brief: as §1

Measured: Potency
Potency is the fitted concentration of half-maximal effect.

c1ccc2cc(CC3=NCCN3)ccc2c1
inactive: PC26 | PC49 | SC27B | TAB109 | TAB113 | TAB165 | W2

[O]=[Cr](=[O])([OH])[O][Cr](=[O])(=[O])[OH]
inactive: PC26 | PC49 | SC27B | TAB109 | TAB113 | TAB165 | W2

N#CN
inactive: PC26 | PC49 | SC27B | TAB109 | TAB113 | TAB165 | W2

O=C/C=C/c1ccccc1
inactive: PC26 | PC49 | SC27B | TAB109 | TAB113 | TAB165 | W2

Oc1cc(Cl)c(Cl)cc1Cl
inactive: PC26 | PC49 | SC27B | TAB109 | TAB113 | TAB165 | W2

CCCCNCC(O)c1ccc(O)cc1 (centres undefined)
inactive: PC26 | PC49 | SC27B | TAB109 | TAB113 | TAB165 | W2

O=C1CCCCC1CN1CCCCC1 (centres undefined)
inactive: PC26 | PC49 | SC27B | TAB109 | TAB113 | TAB165 | W2

CC(=O)OC1CN2CCC1CC2 (centres undefined)
inactive: PC26 | PC49 | SC27B | TAB109 | TAB113 | TAB165 | W2

[O]=[Cd]
inactive: PC26 | PC49 | SC27B | TAB109 | TAB113 | TAB165 | W2

CNC1(c2ccccc2Cl)CCCCC1=O (centres undefined)
active: W2 4.78 µM
inactive: PC26 | PC49 | SC27B | TAB109 | TAB113 | TAB165

S=C(S)N1CCNCC1
inactive: PC26 | PC49 | SC27B | TAB109 | TAB113 | TAB165 | W2

Clc1ccccc1Cl
inactive: PC26 | PC49 | SC27B | TAB109 | TAB113 | TAB165 | W2

From PubChem BioAssay (NCATS)
